{"source": "the supplement of paper PMC11219838", "conditions_in_all_cases": "60 µM; 5 days; temperature: 20 °C", "key": {"Meloidogyne hapla J2": {"tested_on": "Meloidogyne hapla J2", "test": "proportion of mobile M. hapla J2 relative to DMSO control (fraction of DMSO control); higher = more viable, less nematicidal, active = 0.7 or less", "procedure,_shortened": "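Compound was pinned to 60 µM final (0.6% v/v DMSO) into 96-well wells, each holding about 25 M. hapla J2 in distilled water. Plates were sealed and shaken for 5 days at 20 °C and 200 rpm, then given 2 µL 1 M NaOH per well. Microscopic mobility scores were normalised to the mean of the plate's own DMSO wells, eight per plate, with two biological replicates averaged.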"}, "[1]": {"tested_on": "Caenorhabditis elegans dauer (daf-2(e1370))", "test": "proportion of mobile C. elegans dauer larvae relative to DMSO control (fraction of DMSO control); higher = more viable, less nematicidal, active = 0.63 or less; extreme values may be limits of the assay", "procedure,_shortened": "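Compound was added by pinning to 60 µM final, giving 0.6% v/v DMSO, in 96-well plates containing about 20 C. elegans dauers per well in liquid NGM. These dauers came from synchronized larvae held on MYOB plates with E. coli OP50 for 48 h at 25 °C. Plates were sealed and shaken at 200 rpm at 20 °C for 5 days. Under a dissection microscope, the proportion of mobile worms was scored relative to DMSO wells, and two biological replicates were averaged.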"}, "Ditylenchus dipsaci": {"tested_on": "Ditylenchus dipsaci", "test": "proportion of mobile D. dipsaci (mixed stage) relative to DMSO control (fraction of DMSO control); higher = more viable, less nematicidal, active = 0.86 or less; extreme values may be limits of the assay", "procedure,_shortened": "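Mobility values are relative to DMSO controls and are averages of two biological replicates. For each well of a 96-well plate, about 20 D. dipsaci worms, grown on pea plants in Gamborg B-5 agar and funnel-extracted into water, were dispensed in distilled water. Plates received pinned compound at 60 µM final with 0.6% v/v DMSO and were sealed and shaken at 200 rpm for 5 days at 20 °C before 2 µL 1 M NaOH was added and mobile worms were scored by microscope.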"}}, "note": "Values without a mark were called inactive.", "data": [{"smiles": "Cc1cccc(-c2noc(COc3ccc(Br)cc3)n2)c1", "values": [{"measurement": "proportion of mobile M. hapla J2", "setting": "Meloidogyne hapla J2", "result": 0.882}, {"measurement": "proportion of mobile C. elegans dauer larvae", "setting": "[1]", "result": 1}, {"measurement": "proportion of mobile D. dipsaci", "setting": "Ditylenchus dipsaci", "result": 1}]}, {"smiles": "COc1cccc(-c2noc(-c3ccccc3C)n2)c1", "values": [{"measurement": "proportion of mobile M. hapla J2", "setting": "Meloidogyne hapla J2", "result": 1.06}, {"measurement": "proportion of mobile D. dipsaci", "setting": "Ditylenchus dipsaci", "result": 1}]}, {"smiles": "COc1ccc(-c2noc(-c3cc(C)ccc3C)n2)cc1", "values": [{"measurement": "proportion of mobile M. hapla J2", "setting": "Meloidogyne hapla J2", "result": 0.916}, {"measurement": "proportion of mobile C. elegans dauer larvae", "setting": "[1]", "result": 1}, {"measurement": "proportion of mobile D. dipsaci", "setting": "Ditylenchus dipsaci", "result": 1}]}, {"smiles": "COc1nc(-c2ccccc2)ccc1-c1noc(-c2ccccc2C)n1", "values": [{"measurement": "proportion of mobile M. hapla J2", "setting": "Meloidogyne hapla J2", "result": 0.909}, {"measurement": "proportion of mobile C. elegans dauer larvae", "setting": "[1]", "result": 1}, {"measurement": "proportion of mobile D. dipsaci", "setting": "Ditylenchus dipsaci", "result": 1}]}, {"smiles": "COc1ccc(Cl)cc1NC(=O)CSc1nnc(-c2ccco2)o1", "values": [{"measurement": "proportion of mobile M. hapla J2", "setting": "Meloidogyne hapla J2", "result": 0.917}, {"measurement": "proportion of mobile D. dipsaci", "setting": "Ditylenchus dipsaci", "result": 1}]}, {"smiles": "Cc1cc(OCc2nc(-c3ccccn3)no2)ccc1Br", "values": [{"measurement": "proportion of mobile M. hapla J2", "setting": "Meloidogyne hapla J2", "result": 0.937}, {"measurement": "proportion of mobile D. dipsaci", "setting": "Ditylenchus dipsaci", "result": 1}]}, {"smiles": "Clc1cccc(OCc2nc(-c3ccncc3)no2)c1", "values": [{"measurement": "proportion of mobile M. hapla J2", "setting": "Meloidogyne hapla J2", "result": 0.85}, {"measurement": "proportion of mobile C. elegans dauer larvae", "setting": "[1]", "result": 1}, {"measurement": "proportion of mobile D. dipsaci", "setting": "Ditylenchus dipsaci", "result": 1}]}, {"smiles": "Cc1cc(OCc2nc(-c3ccncc3)no2)c(C)c(C)c1Br", "values": [{"measurement": "proportion of mobile M. hapla J2", "setting": "Meloidogyne hapla J2", "result": 1.06}, {"measurement": "proportion of mobile D. dipsaci", "setting": "Ditylenchus dipsaci", "result": 1}]}, {"smiles": "CCOc1nc(C)ccc1-c1noc(-c2cccc(C)c2)n1", "values": [{"measurement": "proportion of mobile M. hapla J2", "setting": "Meloidogyne hapla J2", "result": 0.847}, {"measurement": "proportion of mobile D. dipsaci", "setting": "Ditylenchus dipsaci", "result": 1}]}, {"smiles": "COc1ccccc1-c1nnc(SCc2ccccc2C)o1", "values": [{"measurement": "proportion of mobile M. hapla J2", "setting": "Meloidogyne hapla J2", "result": 0.929}, {"measurement": "proportion of mobile D. dipsaci", "setting": "Ditylenchus dipsaci", "result": 1}]}, {"smiles": "N#Cc1ccccc1CSc1nnc(-c2ccccc2)o1", "values": [{"measurement": "proportion of mobile M. hapla J2", "setting": "Meloidogyne hapla J2", "result": 0.841}, {"measurement": "proportion of mobile D. dipsaci", "setting": "Ditylenchus dipsaci", "result": 1}]}, {"smiles": "CCOc1ccc(-c2nc(-c3ccc(Cl)cc3)no2)cc1", "values": [{"measurement": "proportion of mobile M. hapla J2", "setting": "Meloidogyne hapla J2", "result": 1}, {"measurement": "proportion of mobile D. dipsaci", "setting": "Ditylenchus dipsaci", "result": 1}]}, {"smiles": "O=C(Nc1cccc(-c2noc(COc3ccccc3)n2)c1)c1cccs1", "values": [{"measurement": "proportion of mobile M. hapla J2", "setting": "Meloidogyne hapla J2", "result": 0.847}, {"measurement": "proportion of mobile D. dipsaci", "setting": "Ditylenchus dipsaci", "result": 1}]}, {"smiles": "CC(C)C(=O)Nc1ccccc1-c1nc(-c2ccccc2)no1", "values": [{"measurement": "proportion of mobile M. hapla J2", "setting": "Meloidogyne hapla J2", "result": 0.957}, {"measurement": "proportion of mobile D. dipsaci", "setting": "Ditylenchus dipsaci", "result": 1}]}, {"smiles": "COc1ccccc1NC(=O)CSc1nnc(-c2cccc3ccccc23)o1", "values": [{"measurement": "proportion of mobile M. hapla J2", "setting": "Meloidogyne hapla J2", "result": 0.811}, {"measurement": "proportion of mobile D. dipsaci", "setting": "Ditylenchus dipsaci", "result": 1}]}, {"smiles": "CCOc1ccccc1-c1nnc(SCc2ccccc2)o1", "values": [{"measurement": "proportion of mobile M. hapla J2", "setting": "Meloidogyne hapla J2", "result": 0.891}, {"measurement": "proportion of mobile D. dipsaci", "setting": "Ditylenchus dipsaci", "result": 1}]}, {"smiles": "COc1cccc(-c2noc(CSc3ccccc3)n2)c1", "values": [{"measurement": "proportion of mobile M. hapla J2", "setting": "Meloidogyne hapla J2", "result": 1.03}, {"measurement": "proportion of mobile D. dipsaci", "setting": "Ditylenchus dipsaci", "result": 1}]}, {"smiles": "Cc1cc(OCc2nc(-c3ccccn3)no2)ccc1Cl", "values": [{"measurement": "proportion of mobile M. hapla J2", "setting": "Meloidogyne hapla J2", "result": 0.834}, {"measurement": "proportion of mobile D. dipsaci", "setting": "Ditylenchus dipsaci", "result": 1}]}, {"smiles": "COc1ccc(OC(C)c2nc(-c3ccccn3)no2)cc1", "note": "(centres undefined)", "values": [{"measurement": "proportion of mobile M. hapla J2", "setting": "Meloidogyne hapla J2", "result": 1.03}, {"measurement": "proportion of mobile D. dipsaci", "setting": "Ditylenchus dipsaci", "result": 1}]}, {"smiles": "COc1ccc(CSc2nnc(-c3ccc(Cl)cc3Cl)o2)cc1", "values": [{"measurement": "proportion of mobile M. hapla J2", "setting": "Meloidogyne hapla J2", "result": 1.01}, {"measurement": "proportion of mobile D. dipsaci", "setting": "Ditylenchus dipsaci", "result": 1}]}]}
